Test [1] addresses Bile acid receptor (Homo sapiens) (UniProt Q96RI1). In words: ATG_IR1_CIS: Attagene CIS-FACTORIAL HepG2 Assay for human Nuclear Receptor Subfamily 1 Group H Member 4 (NR1H4), IR1 submotif (AID 2282946). Conditions: IR1 reporter transcription, actives raise or lower the signal. A digest of the protocol:
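Fluorescence of capillary-separated, HpaI-digested RT-PCR reporter products gave IR1-element mRNA induction in HepG2 cells 24 h after dosing. Endogenous transcription factors drove the cis-regulated reporters; activity was fitted bidirectionally against DMSO.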

Test [2] in a line: ATG_GRE_CIS: Attagene CIS-FACTORIAL HepG2 Assay for human Glucocorticoid Response Elements (GRE) (AID 2282947). Conditions: HepG2 GRE cis-reporter, Attagene multiplex mRNA; actives raise or lower the signal. The gist of the method: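 Read-out: fluorescent reporter-transcript fragments separated by capillary electrophoresis after RT-PCR. Transiently transfected HepG2 cells carrying cis-element-driven reporter units were dosed for 24 h; gain or loss of signal fitted against DMSO control.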

A short description of test [3]: ATG_ISRE_CIS: Attagene CIS-FACTORIAL HepG2 Assay for human Interferon Regulatory Factor 1 (IRF1) binding to an Interferon-Stimulated Response Element (ISRE) (AID 2282948). Conditions: HepG2 ISRE cis-reporter (Attagene), mRNA transcription readout; actives raise or lower the signal. The gist of the method:
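Endogenous transcription factor activity read as reporter transcript abundance via RT-PCR and capillary electrophoresis. HepG2 cells transiently transfected, 24 h chemical exposure. Gain or loss fitted against DMSO baseline.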

A short description of test [4]: ATG_M_32_CIS: Attagene CIS-FACTORIAL HepG2 Assay for M32 Transcription Factor (Internal Marker) (AID 2282949).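 Further: background control marker of the multiplexed CIS panel rather than a real target.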 The note with it: HepG2 Attagene cis-factorial M32 reporter, mRNA; actives raise or lower the signal. The gist of the method:
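Using DMSO as baseline, bidirectional curve fits were applied to reporter mRNA signals. These came from transiently transfected HepG2 cells exposed for 24 h, with RNA analysed by RT-PCR, FAM primer extension, HpaI digestion and CE.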

Test [5] addresses Hypoxia-inducible factor 1-alpha (Homo sapiens) (UniProt Q16665). As to the kind of experiment: ATG_HIF1a_CIS: Attagene CIS-FACTORIAL HepG2 Assay for human Hypoxia Inducible Factor 1 (HIF1A) (AID 2282951). The note with it: HepG2 Attagene cis-factorial HIF1a reporter transcription; actives raise or lower the signal. The gist of the method:
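In this multiplexed cell assay, HepG2 cells bearing transfected cis reporters are dosed for 24 h and reporter mRNA is read by RT-PCR plus capillary electrophoresis; signal increases and decreases are both scored against DMSO.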

Test [6] has as its target Hepatocyte nuclear factor 6 (Homo sapiens) (UniProt Q9UBC0). In words: ATG_HNF6_CIS: Attagene CIS-FACTORIAL HepG2 Assay for human Hepatocyte Nuclear Factor 6 (HNF6) (AID 2282952). Conditions: HepG2 Attagene cis-factorial HNF6 reporter transcription; actives raise or lower the signal. A digest of the protocol:
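Activity values derive from bidirectional fitting against DMSO of reporter mRNA levels, measured by capillary electrophoresis of labelled RT-PCR products from HepG2 cells exposed 24 h.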

Test [7] has as its target Heat shock factor protein 1 (Homo sapiens) (UniProt Q00613). As to the kind of experiment: ATG_HSE_CIS: Attagene CIS-FACTORIAL HepG2 Assay for human Heat Shock Transcription Factor 1 (HSE) (AID 2282953). Conditions: HepG2 HSE cis-reporter, Attagene RNA transcription; actives raise or lower the signal. A digest of the protocol: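 Using HepG2 with transfected cis-driven reporter constructs, compound effects on endogenous factor activity are scored as reporter mRNA change at 24 h. Detection: RT-PCR, HpaI digestion, capillary electrophoresis; bidirectional fitting to DMSO.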

Test [8] is described as follows: ATG_MRE_CIS: Attagene CIS-FACTORIAL HepG2 Assay for human Metal Responsive Element (MRE) (AID 2282954). The note with it: HepG2 MRE cis-reporter transcription, Attagene multiplex; actives raise or lower the signal. The gist of the method:
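RT-PCR/capillary electrophoresis readout of reporter mRNA, 24 h post-dosing, in HepG2 cells transfected with multiplexed cis-regulated reporter constructs. Gain or loss of signal fitted bidirectionally against DMSO baseline.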

A short description of test [9]: ATG_PBREM_CIS: Attagene CIS-FACTORIAL HepG2 Assay for human Phenobarbital-responsive Enhancer Module (PBREM) (AID 2282955). Conditions: HepG2 PBREM cis-reporter, Attagene multiplexed transcription; actives raise or lower the signal. The gist of the method:
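After a 24 h incubation with test chemical, transfected HepG2 cells yield total RNA; reporter-specific RT-PCR products are fluorescently labelled, HpaI-digested and resolved by capillary electrophoresis against ROX size standards.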

Test [10] concerns the target Paired box protein Pax-6 (Homo sapiens) (UniProt P26367). As to the kind of experiment: ATG_Pax6_CIS: Attagene CIS-FACTORIAL HepG2 Assay for human Paired Box 6 (PAX6) (AID 2282956). Conditions: HepG2 CIS-FACTORIAL PAX6 reporter transcription, RNA readout; actives raise or lower the signal. The gist of the method:
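Read-out is reporter transcript level, measured by RT-PCR with fluorescent primer extension and capillary electrophoresis after 24 h dosing of transfected HepG2 cells. Activity in either direction fitted relative to DMSO control.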

A short description of test [11]: ATG_PXRE_CIS: Attagene CIS-FACTORIAL HepG2 Assay for human Pregnane X Receptor Element (PXRE) (AID 2282957). Conditions: HepG2 Attagene CIS-FACTORIAL PXRE reporter, mRNA; actives raise or lower the signal. The gist of the method: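 Fluorescent capillary electrophoresis of amplified reporter cDNA gave the signal, collected 24 h after dosing HepG2 cells that held transfected cis-element reporter constructs.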

A short description of test [12]: ATG_PPRE_CIS: Attagene CIS-FACTORIAL HepG2 Assay for human Peroxisome Proliferator-activated Response Element (PPRE) (AID 2282958). The note with it: HepG2 PPRE cis-element reporter, Attagene transcription factor profiling; actives raise or lower the signal. The gist of the method: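 Multiplexed reporter transcription units under cis-regulatory promoters were transfected into HepG2 cells to capture endogenous factor activity. A 24 h incubation preceded RNA isolation and fluorescent RT-PCR fragment analysis.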

Test [13] can be described thus: ATG_RORE_CIS: Attagene CIS-FACTORIAL HepG2 Assay for human RAR-related Orphan Receptor Element (RORE) (AID 2282959). Conditions: HepG2 Attagene cis-factorial RORE reporter, mRNA; actives raise or lower the signal. A digest of the protocol:
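Fluorescence intensity of reporter-specific cDNA fragments, separated by capillary electrophoresis, gives the signal. Source: HepG2 liver cells transiently transfected with cis-element reporters and exposed 24 h; DMSO-normalized bidirectional fit.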

A short description of test [14]: ATG_Sox_CIS: Attagene CIS-FACTORIAL HepG2 Assay for human SRY-box transcription factor (SOX) (AID 2282960). The note with it: HepG2 Attagene cis-factorial SOX reporter, mRNA; actives raise or lower the signal. A digest of the protocol:
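After 24 h of chemical treatment, transfected HepG2 reporter cells are lysed for total RNA. Transcript levels come from RT-PCR with labelled primer extension and capillary electrophoresis, analysed bidirectionally versus DMSO.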

Test [15] deals with Transcription factor Sp1 (Homo sapiens) (UniProt P08047). In words: ATG_Sp1_CIS: Attagene CIS-FACTORIAL HepG2 Assay for human Specificity Protein 1 (Sp1) (AID 2282961). The note with it: HepG2 Sp1 cis-reporter transcription, actives raise or lower the signal. The gist of the method:
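Sp1-driven reporter mRNA, read as capillary electrophoresis fluorescence after RT-PCR, in transiently transfected HepG2 cells dosed for 24 h; signal change in either direction relative to DMSO.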

Test [16] in a line: ATG_SREBP_CIS: Attagene CIS-FACTORIAL HepG2 Assay for human Sterol Regulatory Element Binding (SREBP) (AID 2282962). The note with it: HepG2 Attagene cis-factorial SREBP reporter, mRNA; actives raise or lower the signal. A digest of the protocol: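 Endogenous SREBP activity read as cis-element-driven reporter transcript in transiently transfected HepG2, 24 h post-dosing; quantified via RT-PCR plus capillary electrophoresis of fluorescent fragments. Gain or loss of signal fitted relative to DMSO baseline.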

Test [17] deals with Signal transducer and activator of transcription 3 (Homo sapiens) (UniProt P40763). As to the kind of experiment: ATG_STAT3_CIS: Attagene CIS-FACTORIAL HepG2 Assay for human Signal Transducer and Activator of Transcription 3 (STAT3) (AID 2282963). Conditions: HepG2, Attagene cis-factorial STAT3 reporter transcription; actives raise or lower the signal. A digest of the protocol: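 Readout: fluorescent reporter mRNA fragments resolved by capillary electrophoresis. Setup: HepG2 transfected with MRTUs reporting endogenous transcription-factor activity, dosed 24 h. Gain or loss of signal fitted bidirectionally against DMSO control.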
Signal transducer and activator of transcription 3 (Homo sapiens), sequence (P40763 whole entry, looked up, the tested form may be a part): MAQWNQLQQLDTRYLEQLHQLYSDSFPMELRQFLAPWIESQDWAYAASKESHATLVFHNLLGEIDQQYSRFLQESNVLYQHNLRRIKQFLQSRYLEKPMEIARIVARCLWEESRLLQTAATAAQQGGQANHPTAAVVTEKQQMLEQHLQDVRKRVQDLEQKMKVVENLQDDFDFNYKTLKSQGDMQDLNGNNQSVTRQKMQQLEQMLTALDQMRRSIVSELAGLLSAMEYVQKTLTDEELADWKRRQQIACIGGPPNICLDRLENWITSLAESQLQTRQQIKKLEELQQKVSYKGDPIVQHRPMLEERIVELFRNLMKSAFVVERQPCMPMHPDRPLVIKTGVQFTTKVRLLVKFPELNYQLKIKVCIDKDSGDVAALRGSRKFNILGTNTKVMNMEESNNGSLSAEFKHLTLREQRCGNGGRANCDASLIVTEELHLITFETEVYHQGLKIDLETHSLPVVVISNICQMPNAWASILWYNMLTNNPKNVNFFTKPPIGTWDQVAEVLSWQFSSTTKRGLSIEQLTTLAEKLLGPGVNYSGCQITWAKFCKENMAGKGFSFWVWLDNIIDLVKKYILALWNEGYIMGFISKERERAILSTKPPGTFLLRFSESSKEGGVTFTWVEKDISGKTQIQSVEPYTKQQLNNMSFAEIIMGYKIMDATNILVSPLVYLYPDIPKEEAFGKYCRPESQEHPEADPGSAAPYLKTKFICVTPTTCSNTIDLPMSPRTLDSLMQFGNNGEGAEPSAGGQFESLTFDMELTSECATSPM

Test [18] can be described thus: ATG_TA_CIS: Attagene CIS-FACTORIAL HepG2 Assay for human TA Basal Promoter (AID 2282964). The note with it: HepG2 Attagene CIS-factorial TA basal promoter reporter; actives raise or lower the signal. The gist of the method: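 Transient MRTU transfection of HepG2 preceded 24 h compound exposure. Reporter mRNA levels were then read by RT-PCR with capillary electrophoresis, and this background-control endpoint was fitted bidirectionally to DMSO.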

Test [19] is described as follows: ATG_TCF_b_cat_CIS: Attagene CIS-FACTORIAL HepG2 Assay for human T-Cell-Factor with beta-catenin (TCF/b-cat) (AID 2282965). The note with it: HepG2 TCF/beta-catenin cis-reporter transcription, actives raise or lower the signal. A digest of the protocol: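 Cells of the HepG2 line carry transiently transfected reporter units whose promoters respond to endogenous factors. Twenty-four hours post-dosing, reporter mRNA induction is measured by fluorescent RT-PCR and capillary electrophoresis, with DMSO as baseline.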

Test [20] in a line: ATG_M_06_CIS: Attagene CIS-FACTORIAL HepG2 Assay for M06 Transcription Factor (Internal Marker) (AID 2282950). The note with it: HepG2 Attagene CIS-FACTORIAL M06 internal marker reporter; actives raise or lower the signal. A digest of the protocol:
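One of many multiplexed endpoints: HepG2 reporter mRNA after 24 h dosing, detected by RT-PCR and capillary electrophoresis fluorescence; gain or loss of signal analysed against DMSO.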

The source made the active and inactive calls. How the source made its calls: active means hit-call score of the fitted dose curve at least 0.9, where 1 is the maximum; inactive means score below 0.9.

Heat shock factor protein 1 (Homo sapiens), sequence (Q00613 whole entry, looked up): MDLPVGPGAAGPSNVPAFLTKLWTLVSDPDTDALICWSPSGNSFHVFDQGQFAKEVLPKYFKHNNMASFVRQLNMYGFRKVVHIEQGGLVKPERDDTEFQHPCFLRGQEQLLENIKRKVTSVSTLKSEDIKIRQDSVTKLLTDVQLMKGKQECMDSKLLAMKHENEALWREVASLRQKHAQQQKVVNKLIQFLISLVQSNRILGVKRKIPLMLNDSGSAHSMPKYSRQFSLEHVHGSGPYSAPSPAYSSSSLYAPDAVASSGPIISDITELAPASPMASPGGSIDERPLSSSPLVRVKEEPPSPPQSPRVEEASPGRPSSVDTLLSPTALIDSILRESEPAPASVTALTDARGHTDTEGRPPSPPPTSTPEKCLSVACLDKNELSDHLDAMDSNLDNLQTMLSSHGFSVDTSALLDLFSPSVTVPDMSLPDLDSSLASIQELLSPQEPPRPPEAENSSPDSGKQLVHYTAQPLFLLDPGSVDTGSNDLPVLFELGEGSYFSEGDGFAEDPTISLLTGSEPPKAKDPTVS
Hepatocyte nuclear factor 6 (Homo sapiens), sequence (Q9UBC0 whole entry, looked up): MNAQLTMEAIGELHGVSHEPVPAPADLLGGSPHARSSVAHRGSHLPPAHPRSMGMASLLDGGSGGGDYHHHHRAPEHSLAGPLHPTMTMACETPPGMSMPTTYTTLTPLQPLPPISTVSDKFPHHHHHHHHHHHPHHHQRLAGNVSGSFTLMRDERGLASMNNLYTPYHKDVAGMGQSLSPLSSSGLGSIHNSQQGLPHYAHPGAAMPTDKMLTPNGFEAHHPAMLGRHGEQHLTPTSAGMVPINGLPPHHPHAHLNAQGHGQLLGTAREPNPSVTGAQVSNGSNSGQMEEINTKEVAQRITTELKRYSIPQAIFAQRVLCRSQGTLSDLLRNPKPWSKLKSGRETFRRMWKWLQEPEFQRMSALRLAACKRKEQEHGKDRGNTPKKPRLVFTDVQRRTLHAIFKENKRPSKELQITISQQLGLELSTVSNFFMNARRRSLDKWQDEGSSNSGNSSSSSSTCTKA
Bile acid receptor (Homo sapiens), sequence (Q96RI1 whole entry, looked up): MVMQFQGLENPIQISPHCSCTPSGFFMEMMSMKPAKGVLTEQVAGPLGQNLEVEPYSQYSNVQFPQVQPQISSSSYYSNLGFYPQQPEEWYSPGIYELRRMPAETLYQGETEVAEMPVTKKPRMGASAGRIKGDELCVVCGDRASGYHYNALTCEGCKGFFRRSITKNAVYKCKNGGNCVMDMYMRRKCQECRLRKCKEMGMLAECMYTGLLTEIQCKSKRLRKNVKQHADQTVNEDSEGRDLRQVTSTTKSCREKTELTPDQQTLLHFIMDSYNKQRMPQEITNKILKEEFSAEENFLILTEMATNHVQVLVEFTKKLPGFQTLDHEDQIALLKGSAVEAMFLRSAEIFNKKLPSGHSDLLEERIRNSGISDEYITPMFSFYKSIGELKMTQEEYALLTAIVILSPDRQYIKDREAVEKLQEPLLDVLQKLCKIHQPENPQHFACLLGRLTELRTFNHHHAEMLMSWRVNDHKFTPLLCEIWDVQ
Hypoxia-inducible factor 1-alpha (Homo sapiens), sequence (Q16665 whole entry, looked up): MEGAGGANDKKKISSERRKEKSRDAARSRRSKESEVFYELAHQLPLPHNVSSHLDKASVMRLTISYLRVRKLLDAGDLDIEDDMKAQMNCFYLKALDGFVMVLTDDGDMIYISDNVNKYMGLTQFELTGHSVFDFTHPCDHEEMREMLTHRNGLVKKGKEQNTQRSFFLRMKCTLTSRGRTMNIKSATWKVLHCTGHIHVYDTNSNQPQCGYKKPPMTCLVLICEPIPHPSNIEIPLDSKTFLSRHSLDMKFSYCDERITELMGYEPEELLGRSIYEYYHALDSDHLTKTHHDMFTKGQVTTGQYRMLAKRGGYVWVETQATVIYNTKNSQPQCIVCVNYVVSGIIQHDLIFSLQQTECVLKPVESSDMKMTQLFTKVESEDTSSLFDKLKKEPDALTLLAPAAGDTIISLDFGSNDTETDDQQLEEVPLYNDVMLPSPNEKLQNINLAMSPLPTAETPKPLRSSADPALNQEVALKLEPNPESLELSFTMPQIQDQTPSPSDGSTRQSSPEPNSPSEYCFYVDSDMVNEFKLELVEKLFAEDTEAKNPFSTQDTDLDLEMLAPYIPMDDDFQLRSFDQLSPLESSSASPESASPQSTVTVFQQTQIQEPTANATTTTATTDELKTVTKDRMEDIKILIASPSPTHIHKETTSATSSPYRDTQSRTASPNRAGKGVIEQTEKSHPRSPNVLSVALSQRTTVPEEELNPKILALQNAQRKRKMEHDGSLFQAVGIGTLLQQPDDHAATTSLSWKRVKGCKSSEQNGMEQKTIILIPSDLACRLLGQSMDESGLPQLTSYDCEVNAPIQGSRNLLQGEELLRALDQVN
Transcription factor Sp1 (Homo sapiens), sequence (P08047 whole entry, looked up): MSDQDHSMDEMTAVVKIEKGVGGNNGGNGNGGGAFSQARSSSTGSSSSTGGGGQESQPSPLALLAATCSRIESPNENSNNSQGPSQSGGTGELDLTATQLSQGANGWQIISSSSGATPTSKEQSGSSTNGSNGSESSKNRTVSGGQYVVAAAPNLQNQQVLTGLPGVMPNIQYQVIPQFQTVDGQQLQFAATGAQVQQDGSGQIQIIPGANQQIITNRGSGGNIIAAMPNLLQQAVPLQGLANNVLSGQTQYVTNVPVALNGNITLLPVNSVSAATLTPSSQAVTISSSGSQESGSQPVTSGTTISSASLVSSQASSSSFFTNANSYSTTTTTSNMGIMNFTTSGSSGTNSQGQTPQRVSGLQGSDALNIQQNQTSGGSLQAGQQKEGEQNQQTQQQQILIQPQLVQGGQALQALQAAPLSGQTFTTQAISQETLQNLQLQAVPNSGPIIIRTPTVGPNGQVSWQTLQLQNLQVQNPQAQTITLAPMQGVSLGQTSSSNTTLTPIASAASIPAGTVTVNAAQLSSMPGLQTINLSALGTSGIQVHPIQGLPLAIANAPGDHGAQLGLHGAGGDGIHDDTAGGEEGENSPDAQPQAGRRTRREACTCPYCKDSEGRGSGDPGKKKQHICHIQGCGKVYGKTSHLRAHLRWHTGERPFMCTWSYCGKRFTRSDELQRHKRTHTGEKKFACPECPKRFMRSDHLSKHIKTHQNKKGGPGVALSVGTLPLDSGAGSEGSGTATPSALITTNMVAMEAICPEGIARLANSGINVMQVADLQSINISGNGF
Paired box protein Pax-6 (Homo sapiens), sequence (P26367 whole entry, looked up): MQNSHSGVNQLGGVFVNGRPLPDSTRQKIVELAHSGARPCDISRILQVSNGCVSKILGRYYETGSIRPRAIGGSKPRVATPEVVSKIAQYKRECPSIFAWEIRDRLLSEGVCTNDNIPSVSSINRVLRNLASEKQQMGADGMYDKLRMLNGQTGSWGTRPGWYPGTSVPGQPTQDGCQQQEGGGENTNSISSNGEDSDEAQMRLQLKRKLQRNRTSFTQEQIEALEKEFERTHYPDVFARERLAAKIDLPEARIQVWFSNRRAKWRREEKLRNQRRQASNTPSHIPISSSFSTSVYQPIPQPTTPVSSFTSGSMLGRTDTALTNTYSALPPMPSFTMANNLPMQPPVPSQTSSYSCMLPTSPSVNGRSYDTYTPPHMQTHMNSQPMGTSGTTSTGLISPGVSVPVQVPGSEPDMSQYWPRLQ

`CCCCCCCCC=CCCCCCCCC1=NCCN1CCO`: the AC50 in test [1] is 26.1 µM (active); in test [3], 189 µM (active); in test [11] it was 60.6 µM (active); in [12], 0.261 µM (active); in test [17], 25.9 µM (active). In addition, the molecule was called inactive in [2], in test [4], in test [5], in [6], in [7] and in [8]. Further, the outcome in test [9], in test [10], in [13], in test [14], in test [15] and in test [16] was inactive. The molecule was called inactive in [18] and in test [19].

Consider `CCCC(C)C(O)CC` (centres undefined), for which the molecule was classed as inactive in [1], in [2], in test [3], in [4], in [20] and in [5]. Also, the molecule was classed as inactive in test [6], in [7], in test [8], in [11], in [13] and in test [14]. Besides, the outcome in test [15], in test [16], in test [17], in test [18] and in test [19] was inactive.

Turning to `CC(C)=CCCC(C)CCOC=O` (centres undefined), the call in test [1], in [2], in test [3], in test [4], in test [5] and in test [6] was inactive. Besides, the molecule was called inactive in [7], in test [8], in [9], in test [10], in test [12] and in [13]. Moreover, the molecule was called inactive in test [15], in test [16], in test [17], in test [18] and in test [19]. Further, in test [11], the AC50 is 100 µM (active).

Broadly, the AC50 is the midpoint of the concentration-response curve, whichever way the signal moves.

For the origin of these results see PubChem BioAssay (EPA / NIEHS).
